Common to all, as to assay: NCI-60 one-dose screen, 48 h (100 = growth as untreated, 0 = no growth, -100 = all killed)
Settings in all cases: 10 µM unless noted

Assay [1] relates to T-47D breast.
Assay [2] deals with BT-549 breast.
Assay [3] concerns MDA-MB-435 melanoma.
Assay [4] concerns SW-620 colon.
Assay [5] relates to MCF7 breast.
The subject of assay [6] is HCT-116 colon.
Assay [7] has as its system HCC-2998 colon.
The test system of assay [8] is KM12 colon.

Values joined by “and” are separate entries in the source; they are usually repeats but may differ in a detail not shown here. Equal entries are not always repeated. The panel holds about 83,000 compounds, 20% with a hit somewhere; the sample as a whole holds those more often.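 Each cell line was grown in a 96-well plate and treated with one concentration of compound for 48 hours. Values below 10 were considered active.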 Active and inactive are the calls of the source. Where a SMILES comes first, the peptide text is derived from it.

As for `O=C1OC(C(O)C(O)CO)C(O)=C1O` (stereo not given), the growth in assay [1] was 103% (inactive) and 83.1% (inactive); in assay [2], 106% (inactive); in assay [3] it was 114% (inactive) and 109% (inactive); in assay [4] it was 117% (inactive) and 105% (inactive); in assay [5] it was 98.9% (inactive) and 97.4% (inactive); in assay [6], 100% (inactive) and 92.8% (inactive). Further, the growth in assay [7] is -23.7% (active) and 98.9% (inactive); in assay [8], 109% (inactive) and 103% (inactive).

On to `CC1CCC2(OC1)OC1CC3C4CC=C5CC(O)CCC5(C)C4CCC3(C)C1C2C` (stereo not given), for which the growth in assay [1] was 106% (inactive); in assay [2], 130% (inactive); in assay [3], 116% (inactive); in assay [4], 106% (inactive); in assay [5] it was 105% (inactive); in assay [6] it was 92.2% (inactive). For the same molecule, the figures for the growth in assay [7] and in assay [8] were 112% (inactive) and 104% (inactive), respectively.

With `COc1cc(C(O)C2C(=O)OCC2C2(c3ccc4c(c3)OCO4)SCCCS2)cc(OC)c1OC` (stereo not given), the growth was 107% (inactive) in assay [1]; 102% (inactive) in assay [2]; 101% (inactive) in assay [3]; 102% (inactive) in assay [4]; 97.6% (inactive) in assay [5]; 91.7% (inactive) in assay [6]. The values for the growth in assay [7] and in assay [8] were 98.5% (inactive) and 96.2% (inactive), respectively.

Turning to `O=C1CSC2=NCCN12`, the growth in assay [1] is 111% (inactive); in assay [2], 131% (inactive); in assay [3] it was 71.5% (inactive) and 70.6% (inactive); in assay [4] it was 92% (inactive) and 93.4% (inactive); in assay [5], 92.7% (inactive) and 81.6% (inactive); in assay [6], 82.7% (inactive) and 63.8% (inactive). Further, the growth in assay [7] is 96.9% (inactive) and 107% (inactive); in assay [8], 89.8% (inactive) and 123% (inactive).

For `O=c1n(CC2CO2)c(=O)n(CC2CO2)c(=O)n1CC1CO1` (stereo not given), the growth is 53.5% (inactive) in assay [1]; 77.1% (inactive) in assay [2]; 82.9% (inactive) in assay [3]; 75.5% (inactive) in assay [4]; 42.5% (inactive) in assay [5]; 73.9% (inactive) in assay [6]. Moreover, the growth in assay [7] is 94.8% (inactive); in assay [8], 90.3% (inactive).

On to `O=C(O)/C=C\C(=O)Nc1cccc2ccccc12`, for which the growth in assay [1] is 120% (inactive) and 107% (inactive); in assay [2], 84.4% (inactive) and 91.7% (inactive); in assay [3], 113% (inactive) and 103% (inactive); in assay [4] it was 99.5% (inactive) and 106% (inactive); in assay [5], 97.3% (inactive) and 101% (inactive); in assay [6], 103% (inactive) and 101% (inactive). In addition, the growth in assay [8] was 89.8% (inactive) and 106% (inactive).

As for `OCC1OC(O)C(O)C(O)C1O` (stereo not given), the growth was 102% (inactive) in assay [1]; 110% (inactive) in assay [2]; 113% (inactive) in assay [3]; 96.9% (inactive) in assay [4]; 82.6% (inactive) in assay [5]; 104% (inactive) in assay [6]. In addition, the growth is 94% (inactive) in assay [7] and 128% (inactive) in assay [8].

Turning to `Nc1cc(N)c(N)cc1N`, the growth in assay [1] is 81.7% (inactive); in assay [2], 85.4% (inactive); in assay [3] it was -73.8% (active); in assay [4], 7.1% (active); in assay [5], -49.2% (active); in assay [6], 0.84% (active). In addition, the growth is 101% (inactive) in assay [7] and 80.1% (inactive) in assay [8].

Consider `Cc1cc2ccccc2cn1`, for which the growth in assay [1] is 104% (inactive) and 107% (inactive); in assay [2], 106% (inactive) and 105% (inactive); in assay [3], 101% (inactive) and 106% (inactive); in assay [4] it was 104% (inactive) and 116% (inactive); in assay [5] it was 98.5% (inactive) and 101% (inactive); in assay [6] it was 99% (inactive) and 108% (inactive). For the same molecule, the growth in assay [8] is 106% (inactive) and 108% (inactive).

Turning to `c1ccc2c(c1)OC1OC2Oc2ccccc21`, the growth was 100% (inactive) in assay [1]; 93.2% (inactive) in assay [2]; 115% (inactive) in assay [3]; 107% (inactive) in assay [5]; 113% (inactive) in assay [6]; 87.3% (inactive) in assay [8].

In the case of `CCCCCCCCCCCCCCCCC(C(=O)O)C(O)(CC(=O)O)C(=O)O` (stereo not given), the growth in assay [1] is 98.2% (inactive) and 4.81% (active); in assay [2], 103% (inactive) and -46.4% (active); in assay [3], 102% (inactive) and -33.7% (active); in assay [5] it was 95.7% (inactive) and -2.93% (active); in assay [6] it was 105% (inactive) and -35.5% (active); in assay [8], 105% (inactive) and -34.4% (active).

For `CCc1cc(C)cc(O)c1`, the growth in assay [1] was 102% (inactive); in assay [3] it was 113% (inactive); in assay [4] it was 107% (inactive); in assay [5], 98.3% (inactive); in assay [6], 98.2% (inactive); in assay [8] it was 114% (inactive).

For the molecule `O=C(CO)C(O)C(O)C(O)C(O)CO` (stereo not given), the growth in assay [2] was 111% (inactive) and 117% (inactive); in assay [3], 110% (inactive) and 107% (inactive); in assay [5], 101% (inactive) and 102% (inactive); in assay [6] it was 99.7% (inactive) and 97.4% (inactive); in assay [7] it was 109% (inactive) and 119% (inactive); in assay [8] it was 106% (inactive) and 105% (inactive).

Take `Cc1cc(-c2ccc(N=Nc3ccc4c(S(=O)(=O)O)cc(S(=O)(=O)O)c(N)c4c3O)c(C)c2)ccc1N=Nc1ccc2c(S(=O)(=O)O)cc(S(=O)(=O)O)c(N)c2c1O`: the growth in assay [1] is 93.1% (inactive); in assay [2], 86.1% (inactive); in assay [3] it was 98.5% (inactive); in assay [5], 103% (inactive); in assay [6] it was 85.8% (inactive); in assay [8], 94.7% (inactive).

Take `c1ccc(-c2nc3ccccc3s2)cc1`: the growth is 96.8% (inactive) in assay [2]; 110% (inactive) in assay [3]; 80.3% (inactive) in assay [5]; 97.3% (inactive) in assay [6]; 95.4% (inactive) in assay [8].

Turning to `O=C(O)CCCl`, the growth in assay [1] was 110% (inactive); in assay [2], 113% (inactive); in assay [3] it was 109% (inactive); in assay [5], 97.5% (inactive); in assay [6], 94.8% (inactive); in assay [8], 106% (inactive).

Turning to `CN(C)c1ccc(/C=C\C(=O)c2ccccc2)cc1`, the growth is 85.2% (inactive) and 89.3% (inactive) in assay [1]; 76.5% (inactive) and 77.6% (inactive) and 73.7% (inactive) in assay [2]; 85.3% (inactive) and 38% (inactive) and 25.1% (inactive) in assay [3]; 50.2% (inactive) and 39.2% (inactive) and 45% (inactive) in assay [5]; 75.9% (inactive) and 94.2% (inactive) and 59.2% (inactive) in assay [6]; 51.5% (inactive) and 50.1% (inactive) and 57.5% (inactive) in assay [8].

As to `CC(C)(O)C(=O)O`, the growth is 100% (inactive) in assay [1]; 103% (inactive) in assay [2]; 107% (inactive) in assay [3]; 93.8% (inactive) in assay [5]; 100% (inactive) in assay [6]; 107% (inactive) in assay [8].

Regarding `NC(Cc1ccccc1)C(=O)NC(Cc1ccccc1)C(=O)O` (stereo not drawn) (H-Phe-Phe-OH; configuration not given here), the growth in assay [1] was 89.3% (inactive) and 91.7% (inactive); in assay [2], 108% (inactive) and 106% (inactive); in assay [3], 109% (inactive) and 99.7% (inactive); in assay [5], 98.9% (inactive) and 94.3% (inactive); in assay [6] it was 103% (inactive) and 100% (inactive); in assay [8], 105% (inactive) and 107% (inactive).

In the case of `COc1ccc(N/C=C/C2=[N+](C)c3ccccc3C2(C)C)c(OC)c1`, the growth was 89.5% (inactive) in assay [1]; 89.3% (inactive) in assay [2]; 95% (inactive) in assay [3]; 87.7% (inactive) in assay [5]; 88.8% (inactive) in assay [6]; 103% (inactive) in assay [8].

For the molecule `O=CN1CCCCC1`, the growth was 109% (inactive) in assay [1]; 97.3% (inactive) in assay [2]; 107% (inactive) in assay [3]; 97.6% (inactive) in assay [5]; 104% (inactive) in assay [6]; 100% (inactive) in assay [8].

Take `N#CC(C#N)N=Nc1ccc(Cl)cc1`: the growth in assay [1] was -0.279% (active); in assay [2], 77.1% (inactive); in assay [3], 79.6% (inactive); in assay [5], 27.3% (inactive); in assay [6], 16.9% (inactive); in assay [8] it was 85.9% (inactive).

As for `N#CC(C#N)N=Nc1cc(Cl)ccc1Cl`, the growth is 96.7% (inactive) in assay [1]; 101% (inactive) in assay [2]; 93.7% (inactive) in assay [5]; 97.2% (inactive) in assay [6]; 103% (inactive) in assay [8].

Consider `Cc1cc(-c2cc(C)c(O)c(C)c2)cc(C)c1O`, for which the growth in assay [1] is 93.7% (inactive); in assay [2], 65.7% (inactive); in assay [3], 8.38% (active); in assay [5] it was 91.6% (inactive); in assay [6] it was 83.7% (inactive); in assay [7], 92.3% (inactive). Moreover, the growth in assay [8] was 72.6% (inactive).

`Cc1ccc(S(=O)(=O)c2ccccc2)cc1`: the growth in assay [1] is 49.7% (inactive); in assay [2] it was 36.6% (inactive); in assay [3], -49.8% (active); in assay [5] it was 20.9% (inactive); in assay [6] it was 18.8% (inactive); in assay [7], 51.6% (inactive). For the same molecule, in assay [8], the growth was 25.5% (inactive).

Take `CCCCCCCCCCNC(=O)CI`: the growth was -21.1% (active) in assay [1]; -87% (active) in assay [2]; 9.57% (active) in assay [3]; 10.7% (inactive) in assay [5]; -28.3% (active) in assay [6]; 55.3% (inactive) in assay [8].

Consider `NC1CCC(C(=O)O)CC1` (stereo not given), for which the growth in assay [1] is 90.5% (inactive) and 95.8% (inactive); in assay [3], 106% (inactive); in assay [5], 96% (inactive) and 95.2% (inactive); in assay [6] it was 94.9% (inactive) and 99.3% (inactive); in assay [7], 111% (inactive) and 100% (inactive); in assay [8], 107% (inactive) and 108% (inactive).

In the case of `O=C1C=C(Nc2ccccc2)c2ccccc2C1=O`, the growth was 77.2% (inactive) and 102% (inactive) in assay [1]; 84.3% (inactive) and 100% (inactive) in assay [2]; -88% (active) and 99% (inactive) in assay [3]; 12.9% (inactive) and 78.4% (inactive) in assay [5]; 6.58% (active) and 92.8% (inactive) in assay [6]; 65.6% (inactive) and 84.4% (inactive) in assay [8].

`COc1ccc(C(=O)CC(c2ccccc2)C(C#N)c2ccccc2)cc1` (stereo not given): the growth in assay [3] is 78.9% (inactive); in assay [5], 93.4% (inactive); in assay [6] it was 91.2% (inactive); in assay [8] it was 79.9% (inactive).

For `CCCCNc1ccc(Nc2ccccc2)cc1`, the growth in assay [1] was 34% (inactive); in assay [2], 49.7% (inactive); in assay [3], 71.8% (inactive); in assay [5] it was 67.3% (inactive); in assay [6], 47.9% (inactive); in assay [8], 66% (inactive).

With `O=C1c2c(O)ccc(O)c2C(=O)c2c(NCCNCCO)ccc(NCCNCCO)c21`, the growth in assay [1] is -24% (active) and -46.9% (active); in assay [2], -46.2% (active) and -85.9% (active); in assay [3], -89.9% (active) and -94.9% (active); in assay [5], -42% (active); in assay [6], -20.2% (active) and -44.9% (active); in assay [8] it was -11.4% (active) and -25.6% (active).
